In PubChem BioAssay AID1851 (National Center for Advancing Translational Sciences (NCATS), 2009):
“And” between values parts separate entries of the source, which are not always exact repeats. Identical values can stand only once. The whole screen tested about 16,000 compounds, of which about 4,000 (25%) were called active. Roughly 26% stayed inconclusive and do not appear here. Not all results are given here. Values without a mark were called inactive. The call rests on the fitted dose curve; in most records, active means well fitted curve in the direction sought with a large enough effect; inconclusive means small, poorly fitted or top-dose-only effect, or effect the other way; inactive means no such curve, though single readings can be large or run the other way.

Molecular target: Cytochrome P450 2C9 (Homo sapiens) (UniProt P11712)
Assay: Cytochrome panel assay with activity outcomes
Conditions: recombinant CYP, pro-luciferin dealkylation, luminescence, p450-cyp2c9; series mostly up to 57.1 µM
On the % scale 0 is the no-effect control and ±100 the full control effect.

Sequence of Cytochrome P450 2C9 (Homo sapiens) (P11712 whole entry, looked up): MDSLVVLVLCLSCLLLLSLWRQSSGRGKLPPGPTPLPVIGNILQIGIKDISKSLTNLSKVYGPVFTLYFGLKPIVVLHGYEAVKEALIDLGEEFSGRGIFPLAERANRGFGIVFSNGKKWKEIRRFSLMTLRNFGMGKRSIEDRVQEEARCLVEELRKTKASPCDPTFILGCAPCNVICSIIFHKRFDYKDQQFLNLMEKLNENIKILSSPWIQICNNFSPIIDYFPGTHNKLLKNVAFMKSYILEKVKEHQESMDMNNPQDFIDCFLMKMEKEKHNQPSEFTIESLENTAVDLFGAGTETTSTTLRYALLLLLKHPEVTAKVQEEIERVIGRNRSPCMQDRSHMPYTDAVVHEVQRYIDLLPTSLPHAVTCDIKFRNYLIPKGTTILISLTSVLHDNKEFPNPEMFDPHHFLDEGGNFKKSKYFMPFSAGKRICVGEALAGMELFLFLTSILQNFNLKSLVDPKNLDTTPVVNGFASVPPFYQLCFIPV

| SMILES | activity, negative = inhibition | AC50 |
| --- | --- | --- |
| CC(C)(C)c1cc(C=C(C#N)C#N)cc(C(C)(C)C)c1O | – | 0.0316 µM (active) |
| c1ccc2cc(CC3=NCCN3)ccc2c1 | inactive | – |
| c1cncc([C@@H]2CCCCN2)c1 | inactive | – |
| O=C1CS[C@@H](c2ccccc2Cl)c2cc(Cl)ccc2N1 | – | 15.8 µM (active) |
| CC(=O)NCCc1c[nH]c2ccccc12 | inactive | – |
| CCCCn1c(O)c(C(CC)=Nc2ccc(OC)cc2OC)c(=O)[nH]c1=O | – | 14.1 µM (active) |
| CO[C@H]1C=C2CCN(C)[C@@H]2[C@@H]2c3cc4c(cc3C(=O)O[C@H]21)OCO4 | -11.2% [at 25.6 µM] | – |
| C[C@@H]1O[C@H](O[C@@H]2CC[C@@]3(C=O)[C@H]4CC[C@@]5(C)[C@@H](C6=CC(=O)OC6)CC[C@@]5(O)[C@@H]4CC[C@]3(O)C2)C[C@H](O)[C@@H]1O | inactive | – |
| O=C(c1ccccc1)[C@H]1[C@H](c2ccccc2[N+](=O)[O-])N1C1CCCCC1 (stereo partly drawn) | -9.93% [at 11.4 µM] | – |
| O=C(Oc1ccccc1)N1CCC2(CCN(Cc3nccs3)CC2)CC1 | inactive | – |
| C=C(C)CN1CC[C@@]23c4c5ccc(O)c4O[C@H]2c2[nH]c4ccccc4c2C[C@]3(O)[C@@H]1C5 | inactive | – |
| O=C1CC[C@]2(O)[C@H]3Cc4ccc(O)c5c4[C@@]2(CCN3CC2CC2)[C@@H]1O5 | inactive | – |
| COC(=O)N1CCC2(CCN(CC(C)C)CC2)CC1 | inactive | – |
| C#C[C@@]1(O)CC[C@@H]2[C@@H]3CCC4=CC(=O)CC[C@@]4(C)[C@H]3CC[C@]21C | 6.31% [at 25.6 µM] | – |
| Cc1ccccc1-c1cncnc1NCCc1cnc[nH]1 | – | 1 µM (active) |
| C[N+]1(C)CCc2cc3c(cc2[C@@H]1[C@@H]1OC(=O)c2c1ccc1c2OCO1)OCO3 | inactive | – |
| O=c1oc(Cl)c(Cl)c2ccccc12 | – | 15.8 µM (active) |
| Ic1ccccc1CN[C@@H]1C2CCN(CC2)[C@H]1C(c1ccccc1)c1ccccc1 | inactive | – |
| O=C1C[C@@H](c2ccc(O)cc2)Oc2cc(O)cc(O)c21 | inactive | – |
| O=[N+]([O-])c1cc([As](=O)(O)O)ccc1O | inactive | – |
| O=[N+]([O-])c1cc(-c2ccc([As](=O)(O)O)cc2)ccc1[As](=O)(O)O | 16.8% [at 11.4 µM] | – |
| O=C(CCCN1CCC2(CC1)C(=O)NCN2c1ccccc1)c1ccc(F)cc1 | inactive | – |
| N[C@@H](CSC1c2ccccc2-c2ccccc21)C(=O)O | -21.1% [at 11.4 µM] | – |
| CCCCCC[C@H]1C(=O)O[C@H](C)[C@H](NC(=O)c2cccc(NC=O)c2O)C(=O)O[C@@H](C)[C@H]1OC(=O)CC(C)C | inactive | – |

| SMILES | activity, negative = inhibition | AC50 |
| --- | --- | --- |
| N[C@H](CCl)C(=O)O | inactive | – |
| c1ccc(CCN2CCCCCC2)nc1 | -1.38% [at 11.4 µM] | – |
| CNC(=O)Oc1ccc2c(c1)[C@@]1(C)CCN(C)[C@@H]1N2C | inactive | – |
| O=C(CCCN1CCC(n2c(=O)[nH]c3ccccc32)CC1)c1ccc(F)cc1 | 4.59% [at 25.6 µM] | – |
| CCCN1CCO[C@@H]2c3cc(O)ccc3OC[C@H]21 | inactive | – |
| COc1ccc2[nH]c3c(c2c1)CCNC3 | inactive | – |
| C[N+]1([O-])[C@@H]2CC[C@H]1CC(OC(=O)[C@@H](CO)c1ccccc1)C2 (stereo partly drawn) | 21.1% [at 25.6 µM] | – |
| Cc1ccccc1-n1c(O)c(C=Nc2ccc(N(C)C)cc2)c(=O)[nH]c1=O | inactive | – |
| Nc1nc(N)c(Cn2ccnc2)c(=O)[nH]1 | -12.8% [at 11.4 µM] | – |
| C[C@@H](Cc1ccccc1)NCCC(c1ccccc1)c1ccccc1 | -14.2% [at 25.6 µM] | – |
| CCC(=O)O[C@@](Cc1ccccc1)(c1ccccc1)[C@@H](C)CN(C)C | inactive | – |
| CC[C@@H]1CN2CCc3cc(OC)c(OC)cc3[C@H]2C[C@@H]1C[C@@H]1NCCc2cc(O)c(OC)cc21 | inactive | – |
| NC(=NCCc1ccc(I)cc1)SCCCc1cnc[nH]1 | inactive | – |
| N[C@H](CCCCCP(=O)(O)O)C(=O)O | inactive | – |
| C=CCN1C(=O)NC(=O)/C(=C/c2cccn2C)C1=O | inactive | – |
| N[C@H](CP(=O)(O)O)C(=O)O | inactive | – |
| Cc1cc(C(C)(C)C)cc(C)c1CC1=NCCN1 | inactive | – |
| O=C(c1csnn1)N1CCC2(CC1)CN(Cc1ccncc1)C2 | – | 10 µM (active) |
| O[C@@H](c1cc(-c2ccccc2)nc2c1ccc1ccccc12)[C@@H]1CCCCN1 | -8.99% [at 11.4 µM] | – |
| NC(N)=Nc1ccc2[nH]c3c(c2c1)C[C@]1(O)[C@@H]2Cc4ccc(O)c5c4[C@]1(CCN2CC1CC1)[C@H]3O5 | inactive | – |
| C#CCN[C@@H](C)Cc1ccccc1 | inactive | – |
| CC(C)CN1CC2(CCN(C(=O)c3ccncc3)CC2)C1 | inactive | – |
| N[C@H](Cc1c[nH]c2ccccc12)P(=O)(O)O | 5.69% [at 11.4 µM] | – |
| COc1ccc2c(c1)C13CCCC[C@@H]1C(C2)N(C)CC3 (stereo partly drawn) | -5.05% [at 25.6 µM] | – |

| SMILES | activity, negative = inhibition | AC50 |
| --- | --- | --- |
| C=CCN1CC[C@@]23c4c5ccc(O)c4O[C@H]2/C(=N\N=C2/CC[C@@]4(O)[C@H]6Cc7ccc(O)c8c7[C@@]4(CCN6CC=C)[C@@H]2O8)CC[C@]3(O)[C@@H]1C5 | inactive | – |
| CCCN1CCc2cccc3c2[C@@H]1Cc1ccc(O)c(O)c1-3 | inactive | – |
| COc1ccc2c(c1OC)CN1CCc3cc4c(cc3[C@H]1C2)OCO4 | 0.606% [at 25.6 µM] | – |
| O=C1NC(=O)N(CCNc2ncc(C(F)(F)F)cc2Cl)C(=O)C1/C=N/OCc1c(F)cccc1Cl (stereo not drawn) | – | 0.794 µM (active) |
| C[N+]1(C)CCN(c2ccccc2)CC1 | inactive | – |
| NC(N)=NS(=O)(=O)c1ccc(N)cc1 | 8.95% [at 25.6 µM] | – |
| C/C=C1\C[N@@+]2(C)CC[C@@]34C(=C(C=O)[C@H]1C[C@H]32)Nc1ccccc14 | inactive | – |
| CC1=C(CC[C@H](C)CO)O[C@@H]2C[C@@H]3[C@H]4CC[C@H]5C[C@@H](O)CC[C@]5(C)[C@@H]4CC(=O)[C@@]3(C)[C@@H]12 | -6.29% [at 11.4 µM] | – |
| O=C1NCN(c2ccccc2)C12CCN(CCCOc1ccc(F)cc1)CC2 | inactive | – |
| COc1ccc(C[C@@H](N)c2ccc(OC)cc2)cc1 | -15.8% [at 11.4 µM] | – |
| O=C(O)CP(=O)(O)c1ccc(Cl)cc1 | inactive | – |
| Clc1ccc(C(c2ccc(Cl)cc2)n2cc[n+](C[C@@H](OCc3ccc(Cl)cc3Cl)c3ccc(Cl)cc3Cl)c2)cc1 | – | 31.6 µM (active) |
| CCCCC/C=C\C/C=C\C/C=C\C/C=C\CCCC(=O)Nc1ccc(O)cc1 | – | 5.01 µM (active) |
| c1ccc2nc(N3CCNCC3)ccc2c1 | inactive | – |
| C(=C/c1ccccc1)/CN1CCN(CCOC(c2ccccc2)c2ccccc2)CC1 | – | 5.01 µM (active) |
| CC[C@@]1(c2ccc(N)cc2)CCC(=O)NC1=O | inactive | – |
| COc1ccc(C[C@H]2c3cc(OC)c(OC)cc3CCN2C)cc1OC | inactive | – |
| CC[C@]1(C2=NCCN2)Cc2ccccc2O1 | inactive | – |
| CC1(C)N=C(N)N=C(N)N1c1cccc(C(=O)Nc2ccc(S(=O)(=O)F)cc2)c1 | 14.9% [at 11.4 µM] | – |
| O=c1c(O)c(-c2cc(O)c(O)c(O)c2)oc2cc(O)cc(O)c12 | – | 12.6 µM (active) and 10 µM (active) |
| C=C1[C@@H]2C[C@@]3([C@H]1O)[C@H]1C[C@@H]4[C@@]5(C)CC[C@H](O)[C@]4([C@H]1N(CC)C5)[C@H]3C[C@H]2O | inactive | – |
| C=Cn1ccnc1P(=S)(c1nccn1C=C)C1CCCCC1 | – | 11.2 µM (active) |
| COc1ccc(C[C@@H]2NC[C@H](O)[C@@H]2OC(C)=O)cc1 | inactive | – |
| CCCCN1C(=O)C(C2c3ccccc3C(=O)N2Cc2ccccc2)C(=O)NC1=S (stereo not drawn) | – | 2 µM (active) |

| SMILES | activity, negative = inhibition | AC50 |
| --- | --- | --- |
| NC(=O)CN1C[C@@H](O)CC1=O | inactive | – |
| c1cncc(CNCCN2CCNCC2)c1 | -12% [at 11.4 µM] | – |
| N[C@@H](CP(=O)(O)O)C(=O)O | 6.98% [at 11.4 µM] | – |
| c1ccc(C2CC2)c(OCC2=NCCN2)c1 | inactive | – |
| CC(C)c1ccc(C(c2c(O)c3ccccc3oc2=O)c2c(O)c3ccccc3oc2=O)cc1 | – | 3.16 µM (active) |
| O=c1cc(-c2ccc(O)c(O)c2)oc2cc(O)cc(O)c12 | inactive | – |
| CN1[C@@H]2CC[C@H]1CC(O[C@@H](c1ccccc1)c1ccc(Cl)cc1)C2 (stereo partly drawn) | inactive | – |
| CC(C)CNC(=S)NC1CC2CCCC(C1)N2Cc1ccco1 (stereo not drawn) | – | 2.82 µM (active) |
| CC[C@@H]1CN2CCc3cc(OC)c(OC)cc3[C@H]2C[C@@H]1C[C@H]1NCCc2cc(OC)c(OC)cc21 | inactive | – |
| NP(N)(=O)NC(=O)c1ccc(F)cc1 | inactive | – |
| CC(C)C[C@H](NC(=O)N1CCCCCC1)C(=O)N[C@H](Cc1cn(C)c2ccccc12)C(=O)N[C@H](Cc1ccccn1)C(=O)O | – | 6.31 µM (active) |
| CNC[C@H](O)c1ccc(O)c(OC)c1 | inactive | – |
| NCC[C@H](O)C(=O)N[C@H]1C[C@@H](N)[C@@H](O[C@H]2O[C@@H](CN)[C@@H](O)[C@@H](O)[C@@H]2N)[C@@H](O[C@H]2O[C@@H](CO)[C@@H](O)[C@@H]2O)[C@@H]1O | -2.49% [at 25.6 µM] | – |
| Cc1o[nH]c(=O)c1C[C@@H](N)C(=O)O | inactive | – |
| COc1cc(CCN)ccc1O | inactive | – |
| C[N+]1(C)[C@@H]2CC[C@H]1CC(OC(=O)c1c[nH]c3ccccc13)C2 (stereo partly drawn) | inactive | – |
| Cc1cccc([C@H](C)c2cnc[nH]2)c1C | – | 0.2 µM (active) |
| O=C(O)C[C@H]1NCc2cc3ccccc3nc21 | -0.422% [at 11.4 µM] | – |
| NCCCC[C@H](N[C@@H](CCc1ccccc1)C(=O)O)C(=O)N1CCC[C@H]1C(=O)O | inactive | – |
| C[C@H](N)Cc1c[nH]c2ccc(OCc3cccs3)cc12 | inactive | – |
| C[C@@]12C(=O)OC(=O)[C@]1(C)[C@H]1CC[C@@H]2O1 | inactive | – |
